Measured potencies and affinities stand elsewhere.
Tested on: Staphylococcus aureus
Settings: Concentration 32 ug.mL-1;; ASSAY_TEST Inhibition of Bacterial Growth; detection method Absorption (OD600); MEDIA CAMHB; plate type 384well; NBS; CORNING #3640; time 18 hr

Compared with `O=C(Cn1nc2c3cc(-c4ccc(Cl)cc4)nn3ccn2c1=O)NCc1ccccc1`, `CCOc1ccc(NC(=O)Cn2nc3c(Sc4ccccc4)nccn3c2=O)cc1` is lower in Inhibition: 12.1% for the first, 1.52% for the second.

Going from `CC(C)c1nnc2c(SCC(=O)N3CCN(c4ccccc4F)CC3)nc3ccccc3n12` to `Cc1nnc2c(=O)n(CC(=O)Nc3ccccc3Cl)c3ccccc3n12`, the Inhibition rises from -2.06% to 10.77%.

Going from `Cc1ccc(C)c(Cn2nc3ccc(-c4ccc(C)c(C)c4)nn3c2=O)c1` to `Cc1ccc(-c2ccc3nn(Cc4nc(-c5ccc(Cl)cc5)no4)c(=O)n3n2)cc1`, the Inhibition falls from 6.01% to 5.13%.

First: CCOc1ccccc1NC(=O)Cn1nc2c(N3CCN(c4ccccc4)CC3)nccn2c1=O
Second: Cc1ccc(Oc2nccn3c(=O)n(CC(=O)N4CCN(c5ccc(F)cc5)CC4)nc23)cc1
The Inhibition of the first is lower: 1.85% for the first, 10.18% for the second.

Compared with `Cc1nnc2ccc(S(=O)(=O)N(Cc3ccccc3F)c3ccc(F)cc3)cn12`, `CCc1nnc2ccc(S(=O)(=O)N(Cc3ccc(F)cc3)c3ccccc3)cn12` is higher in Inhibition: -2.33% for the first, -1.95% for the second.

Going from `CCc1nnc2c(S(=O)(=O)N(Cc3cccc(OC)c3)c3ccc(F)cc3)cccn12` to `CCc1ccc(N(Cc2cccc(C)c2)S(=O)(=O)c2cccn3c(C)nnc23)cc1`, the Inhibition falls from -5.69% to -11.31%.

First: O=C(Cn1nc2ccc(Sc3cccc(F)c3)nn2c1=O)Nc1cccc(Cl)c1
Second: CCOC(=O)c1ccc(NC(=O)Cn2nc3ccc(-c4ccc(Cl)cc4)nn3c2=O)cc1
The Inhibition of the first is lower: -0.09% for the first, 7.47% for the second.

Compared with `O=C(CSc1nnc2c(=O)n(-c3ccccc3)ccn12)Nc1ccc(Br)cc1`, `COc1cccc(C(=O)CSc2nnc3c(=O)n(-c4ccc(F)cc4)ccn23)c1` is lower in Inhibition: 5.51% for the first, 4.06% for the second.

First: CC(C)NC(=O)CCn1c(=O)c2cc(Cl)ccc2n2c(=O)n(CC#N)nc12
Second: CCCc1nnc2c(=O)n(CC(=O)Nc3ccc(NC(C)=O)cc3)c3ccccc3n12
The Inhibition of the first is lower: 0.39% for the first, 9.51% for the second.

Compared with `COC(=O)c1ccc(NC(=O)Cn2nc3ccc(C(=O)NCc4ccccc4)cn3c2=O)cc1`, `COc1ccc(NC(=O)Cn2nc3ccc(SC(C)(C)C)nn3c2=O)cc1OC` is lower in Inhibition: 12.92% for the first, 4.97% for the second.

First: CCCCOc1ccc(-c2cc3c4nnc(SCC(=O)Nc5cccc(C)c5C)n4ccn3n2)cc1
Second: COc1ccc(-c2cc3c4nnc(SCC(=O)Nc5cc(F)ccc5C)n4ccn3n2)cc1
The Inhibition of the first is higher: -5.45% for the first, -23.41% for the second.

Going from `COc1ccc(NC(=O)C(C)Sc2nnc3c(=O)n(-c4cccc(OC)c4)ccn23)cc1` (stereo not given) to `COc1ccc2[nH]cc(C(=O)CSc3nnc4c(=O)n(-c5cccc(Cl)c5C)ccn34)c2c1`, the Inhibition rises from 6.45% to 18.84%.

In the case of `Cc1cc(C)c(NC(=O)Cn2nc3c4c5c(sc4ncn3c2=O)CCCC5)c(C)c1`, the Inhibition was 8.81%.
